Experiment in all cases: NCI-60 one-dose screen, 48 h (100 = growth as untreated, 0 = no growth, -100 = all killed)
Settings in all cases: 10 µM unless noted

In experiment [1] the test system is NCI-H23 lung.
Experiment [2] relates to NCI-H226 lung.
Experiment [3] has as its system NCI-H322M lung.
Experiment [4] deals with HOP-62 NSCLC.
The subject of experiment [5] is NCI-H460 lung.
Experiment [6] relates to HOP-92 NSCLC.
Experiment [7] has as its system 786-0 renal.
The test system of experiment [8] is COLO 205 colon.
Experiment [9] relates to DU-145 prostate.
Experiment [10] relates to K-562 leukemia.
The test system of experiment [11] is MALME-3M melanoma.
Experiment [12] has as its system MDA-MB-231 breast.
Experiment [13] concerns RXF 393 renal.
Experiment [14] relates to SF-268 CNS.
Experiment [15] deals with SF-295 CNS.
For experiment [16], the system named is SF-539 CNS.
Experiment [17] concerns M14 melanoma.
In experiment [18] the test system is A549/ATCC NSCLC.
The subject of experiment [19] is UACC-257 melanoma.

The record followed here is PubChem BioAssay (NCI).

This is part of a sample that, as a whole, favours compounds with a hit. Of some 83,000 tested, about 20% had one in any assay.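 Plates (96-well) were seeded with cells, treated with compound at one concentration, and incubated for 48 hours before percent growth was determined.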 Unmarked numbers belong to inactive results. The source made the active and inactive calls. How the source made its calls: active means growth percent below 10; inactive means the rest.

For `CCN(CC)CCCCCCCCNc1c2ccc(Cl)cc2nc2ccc(OC)cc12`, the growth in experiment [1] was -43.8% (active); in experiment [2], -21.4% (active); in experiment [3] it was -39.2% (active); in experiment [4], -67.8% (active); in experiment [5] it was -51.6% (active); in experiment [6], -75.9% (active). For the same molecule, the growth was -88.8% (active) in experiment [7]; -84.6% (active) in experiment [8]; -66.6% (active) in experiment [9]; -39.3% (active) in [10]; -65.6% (active) in [11]; -72.2% (active) in [12]. For the same molecule, the growth in experiment [13] is -92.8% (active); in [14] it was -73.2% (active); in experiment [15] it was -76% (active); in experiment [16], -82% (active); in [17], -82.4% (active).
With `O=C1OC(/C=C/c2ccccc2)=NC/1=C/c1ccccc1[N+](=O)[O-]`, the growth in experiment [1] is 106%; in [2] it was 93.3%; in [3], 84.6%; in experiment [4], 91.4%; in [5], 103%; in experiment [6], 81.2%. For the same molecule, the growth is 97.6% in experiment [7]; 98% in experiment [8]; 105% in [9]; 106% in [10]; 96.9% in experiment [11]; 99% in [12]. Besides, the growth is 116% in experiment [13]; 99.7% in experiment [14]; 97.4% in experiment [15]; 89.8% in experiment [16]; 99.6% in experiment [17].
On to `Cc1cccc2nc3ccccc3c(Nc3ccc(NS(C)(=O)=O)cc3)c12`, for which the growth in [1] is 57.8%; in experiment [2] it was 5.12% (active); in experiment [3] it was 92.8%; in experiment [4], 35.2%; in experiment [5], 10.1%; in [6] it was -3.43% (active). Moreover, the growth in [7] is 38.2%; in [8], 51.1%; in [9], 23.1%; in [10] it was 35.1%; in experiment [11] it was 40.4%; in experiment [12], 72.9%. Besides, the growth in [13] is 55.4%; in experiment [14] it was 57.9%; in experiment [15], 21.6%; in experiment [16] it was 39.6%; in [17], 70.7%.
In the case of `O=C(CC(=O)c1ccccc1F)Nc1ccc([N+](=O)[O-])cc1`, the growth in experiment [1] is 105%; in experiment [2] it was 86.2%; in experiment [3], 91.5%; in [4], 114%; in experiment [5] it was 104%; in experiment [6] it was 79.6%. The growth in experiment [7] was 101%; in [8], 105%; in [9], 119%; in [10], 91.9%; in [11] it was 93.6%; in experiment [12] it was 103%. For the same molecule, the growth in experiment [13] was 103%; in experiment [14], 105%; in experiment [15] it was 98%; in [16] it was 93.2%; in experiment [17], 100%.
Turning to `COC(=O)[C@H](Cc1cn(C)cn1)NC(=O)[C@H](CC(C)C)NC(=O)Nc1cc(C(F)(F)F)cc(C(F)(F)F)c1`, the growth in [1] is -84.5% [100 µM] (active); in experiment [2], -54.7% [100 µM] (active); in experiment [3] it was -97.8% [100 µM] (active); in experiment [4], -100% [100 µM] (active); in experiment [5], -59.8% [100 µM] (active); in experiment [6] it was -98.2% [100 µM] (active). The growth in experiment [7] is -94.9% [100 µM] (active); in experiment [8], -84.4% [100 µM] (active); in [9] it was -100% [100 µM] (active); in experiment [10] it was -65.4% [100 µM] (active); in [11], -93.5% [100 µM] (active); in experiment [12] it was -94% [100 µM] (active). The growth was -89.3% [100 µM] (active) in [13], -92.8% [100 µM] (active) in experiment [14], -96.5% [100 µM] (active) in experiment [15] and -95.2% [100 µM] (active) in experiment [17].
`Cc1cc(Nc2c3ccccc3nc3ccccc23)ccc1NS(C)(=O)=O`: the growth is 47% in experiment [1]; 41.8% in experiment [2]; 34.3% in experiment [3]; 36.9% in experiment [4]; 14.4% in experiment [5]; -5.41% (active) in [6]. The growth in experiment [7] is 39.8%; in experiment [8], 18.3%; in experiment [9], 29.3%; in experiment [10], 17.7%; in experiment [11] it was 44.1%; in experiment [12], 50%. Further, the growth in [13] is 35%; in [14], 37.5%; in experiment [15], 34.4%; in experiment [16], 15%; in [17], 45.1%.
In the case of `NNc1ccc(S(N)(=O)=O)cc1`, the growth in experiment [1] was 90.7%; in experiment [2] it was 93.7%; in [3], 110%; in [4], 91.2%; in [5] it was 107%; in experiment [6], 85.3%. The growth in experiment [7] was 103%; in experiment [8], 105%; in experiment [9], 121%; in experiment [10], 109%; in experiment [11] it was 104%; in [13], 105%. In addition, the growth in [14] was 108%; in [15], 105%; in experiment [16], 98.6%; in experiment [17], 101%.
In the case of `O=C(c1ccc(OCCN2CCCCC2)cc1)c1c(-c2ccc(O)cc2)sc2cc(O)ccc12`, the growth in experiment [1] was 82.5%; in experiment [2] it was 92.3%; in experiment [3], 114%; in [4], 89.2%; in [5], 93.5%; in experiment [6], 66.7%. Also, the growth in [18] is 91.6%; in experiment [7], 74.7%; in [11], 99.4%; in [12], 72.2%; in [13], 70.2%; in experiment [14], 84.3%. Besides, the growth was 106% in [15], 98.6% in experiment [16], 92.8% in experiment [19] and 93.3% in [17].
Take `COc1ccc(-c2cc(-c3cc4ccccc4oc3=O)n(-c3ccccc3)n2)cc1`: the growth in experiment [1] was 79.3%; in [2] it was 75.7%; in experiment [3], 78.1%; in experiment [4], 55.4%; in [5], 95.3%; in experiment [6], 67%. For the same molecule, the growth in [7] is -31.5% (active); in [8], 66.3%; in [9], 84%; in [10], 81.8%; in [11], 69.5%; in [12], 60.1%. The growth in [14] is 71.1%; in experiment [15], 94.7%; in [16], 33.8%; in experiment [17] it was 89%.
